BoNT F protease – BoNT/F light chain protease inhibitors, primary screen, biochemical, flow cytometry, MLPCN library | Botulinum neurotoxin type F light chain protease (Clostridium botulinum) | Multiplex microsphere protease cleavage assay | 0.22% of 360,000 active | inhibition, % at 10 µM; in the data active = inhibition above about 35%, passing the limit was not always enough; inconclusive = no clear call, values can overlap the other calls
Autofluor counter – compound fluorescence in toxin protease inhibitor counterscreen; AID 624483; compound autofluorescence counterscreen, microsphere flow cytometry; stronger effect = higher value; fluorescence intensity (test concentration not listed); 3.1% of 360,000 active; in the data active = fluorescence intensity above about 16000; inconclusive = no clear call, values can overlap the other calls
Anthrax LF inh2 – Bacillus anthracis LF protease inhibitors, primary screen, biochemical, multiplex microsphere, MLPCN library. Lethal factor (Bacillus anthracis), P15917. multiplex microsphere protease cleavage assay. inhibition, % at 10 µM. 0.12% of 360,000 active. AID 588501, 2011
BoNT-A LC inh2 – BoNT/A light chain protease inhibitors, primary screen, biochemical, flow cytometry, MLPCN library | Botulinum neurotoxin type A light chain protease (Clostridium botulinum A str. ATCC 3502) | multiplex microsphere protease substrate cleavage | inhibition, % at 10 µM | 0.17% of 360,000 active | AID 588499, 2011
Hits are given with their value. Only some compounds are listed: those with a hit (about 3.5% of all), similar ones and a draw of the others. Cut-off read from the data, not from the text of the source, unless noted: active = inhibition above about 30%; inconclusive = no clear call, values can overlap the other calls; inactive = below that.

What do the screens show for `Cc1ccc(NC(=O)NC(=O)COc2c(F)c(F)cc(F)c2F)c(C)c1`?
BoNT F protease: inactive; Autofluor counter: inactive; Anthrax LF inh2: inactive; BoNT-A LC inh2: inactive

Results for CC(C)(C)c1ccc(/C=C(\C#N)C(=O)Nc2ccccn2)cc1 ?
BoNT F protease: inactive; Autofluor counter: inactive; Anthrax LF inh2: inactive; BoNT-A LC inh2: inactive

How did COc1ccc(OC)c2c(N3CC(C)OC(C)C3)cc(C(F)(F)F)nc12 (stereo not drawn) do in these assays?
BoNT F protease: inactive; Autofluor counter: inactive; Anthrax LF inh2: inactive; BoNT-A LC inh2: inactive

How did Cc1ccccc1NC(=O)COC(=O)COc1ccc2ccc(=O)oc2c1 do in these assays?
BoNT F protease: inactive; Autofluor counter: inactive; Anthrax LF inh2: inactive; BoNT-A LC inh2: inactive

Results for C/C(=N/NC(=O)CN1CCN(Cc2ccccc2Cl)CC1)c1cccs1 ?
BoNT F protease: inconclusive; Autofluor counter: inactive; Anthrax LF inh2: inactive; BoNT-A LC inh2: inactive

How did O=C(C[C@H]1C(=O)N(CCc2ccccc2)C[C@@H]1Cc1ccccc1)Nc1ccccc1 do in these assays?
BoNT F protease: inactive; Autofluor counter: inactive; Anthrax LF inh2: inactive; BoNT-A LC inh2: inactive

How did CC(=O)N(C1=C(N2CCOCC2)C(=O)c2ccccc2C1=O)c1ccc(C(=O)O)cc1 do in these assays?
BoNT F protease: inactive; Autofluor counter: inactive; Anthrax LF inh2: inactive; BoNT-A LC inh2: inactive

How did COc1cccc(N2C(=O)C(c3ccccc3)=C(c3nc4ccccc4s3)C2NC(C)=O)c1 (stereo not drawn) do in these assays?
BoNT F protease: inactive; Autofluor counter: 21453; Anthrax LF inh2: inactive; BoNT-A LC inh2: inconclusive

Results for CCN1CCN(c2ccc(S(=O)(=O)N3CCOCC3)cc2NC(=O)COc2ccc(F)cc2Cl)CC1 ?
BoNT F protease: inactive; Autofluor counter: inactive; Anthrax LF inh2: inactive; BoNT-A LC inh2: inactive

How did COc1ccc(-n2cc(C(=O)O)c3ccccc3c2=O)cc1 do in these assays?
BoNT F protease: inactive; Autofluor counter: 16517; Anthrax LF inh2: inactive; BoNT-A LC inh2: inactive

Results for COCCN(Cc1nc2ccccc2c(=O)[nH]1)C(=O)COc1c(C)cc(Cl)cc1C ?
BoNT F protease: inactive; Autofluor counter: inactive; Anthrax LF inh2: inactive; BoNT-A LC inh2: inactive

Results for O=C(Nc1ccc(N2CCN(C(=O)c3ccc(Cl)cc3)CC2)cc1)c1cc2ccccc2o1 ?
BoNT F protease: inactive; Autofluor counter: 21324; Anthrax LF inh2: inactive; BoNT-A LC inh2: inactive

Results for COc1ccc(Cl)cc1NC(=O)CN(C)C(=O)Cn1cnnn1 ?
BoNT F protease: inactive; Autofluor counter: inactive; Anthrax LF inh2: inactive; BoNT-A LC inh2: inactive

Results for CCC(=O)N1CCN(c2cc(N3CCCC3)c(F)cc2[N+](=O)[O-])CC1 ?
BoNT F protease: inactive; Autofluor counter: inactive; Anthrax LF inh2: inactive; BoNT-A LC inh2: inactive

Results for COCCCN=CC1=C(O)CC(C)(C)CC1=O ?
BoNT F protease: inactive; Autofluor counter: 23898; Anthrax LF inh2: inactive; BoNT-A LC inh2: inconclusive

What do the screens show for `CCCNC(=O)NCCc1ccncc1`?
BoNT F protease: inactive; Autofluor counter: inactive; Anthrax LF inh2: inactive; BoNT-A LC inh2: inactive

Results for CN1CCN(C(=O)CN(Cc2ccccc2)S(C)(=O)=O)CC1 ?
BoNT F protease: inactive; Autofluor counter: 22469; Anthrax LF inh2: inactive; BoNT-A LC inh2: inactive

What do the screens show for `O=C(CCCOc1ccc(Cl)cc1)NC1CCCCC1`?
BoNT F protease: inactive; Autofluor counter: inactive; Anthrax LF inh2: inactive; BoNT-A LC inh2: inactive

How did COc1ccc(CCNC(=O)CSc2ncn[nH]2)cc1 do in these assays?
BoNT F protease: inactive; Autofluor counter: 19819; Anthrax LF inh2: inactive; BoNT-A LC inh2: inactive

What do the screens show for `COc1ccccc1NC(=O)c1ccc(-n2cccn2)nc1`?
BoNT F protease: inactive; Autofluor counter: 22967; Anthrax LF inh2: inactive; BoNT-A LC inh2: inactive

Results for Cn1cc([N+](=O)[O-])c(C(=O)Nc2ccn(Cc3c(F)c(F)cc(F)c3F)n2)n1 ?
BoNT F protease: inactive; Autofluor counter: 23100; Anthrax LF inh2: inactive; BoNT-A LC inh2: inconclusive

What do the screens show for `C/C(Cl)=C/CSc1nnc2n(N)c(=O)c3ccccc3n12`?
BoNT F protease: inactive; Autofluor counter: 23180; Anthrax LF inh2: inactive; BoNT-A LC inh2: inactive

How did CCOc1ccc(N=Cc2c(O)n(C(C)(C)C)c(=O)[nH]c2=O)cc1 do in these assays?
BoNT F protease: inactive; Autofluor counter: 23346; Anthrax LF inh2: inactive; BoNT-A LC inh2: inactive

Results for CNc1nc(Oc2ccccc2C(=O)OC)nc(SC)n1 ?
BoNT F protease: inactive; Autofluor counter: 21738; Anthrax LF inh2: inactive; BoNT-A LC inh2: inactive

Results for CCSc1ccccc1C(=O)NCc1ccco1 ?
BoNT F protease: inactive; Autofluor counter: 24013; Anthrax LF inh2: inactive; BoNT-A LC inh2: inactive

What do the screens show for `O=C1c2cccc([N+](=O)[O-])c2C(=O)N1C1CCCCC1`?
BoNT F protease: inactive; Autofluor counter: inactive; Anthrax LF inh2: inactive; BoNT-A LC inh2: inactive

What do the screens show for `O=C(Nc1sccc1C(=O)NCc1ccco1)c1cccnc1`?
BoNT F protease: inactive; Autofluor counter: 16659; Anthrax LF inh2: inactive; BoNT-A LC inh2: inconclusive

What do the screens show for `CCNC(=O)C1CN(S(=O)(=O)c2ccccc2)CCN1S(=O)(=O)c1ccccc1` (stereo not drawn)?
BoNT F protease: inactive; Autofluor counter: inactive; Anthrax LF inh2: inactive; BoNT-A LC inh2: inactive

How did CC(O)(CS(=O)(=O)Cc1ccccc1)C(=O)Nc1ccc(C(F)(F)F)cc1 (stereo not drawn) do in these assays?
BoNT F protease: inactive; Autofluor counter: 23000; Anthrax LF inh2: inactive; BoNT-A LC inh2: inconclusive

What do the screens show for `COc1ccc2occ(C(=O)c3cccs3)c2c1`?
BoNT F protease: inactive; Autofluor counter: 24929; Anthrax LF inh2: inactive; BoNT-A LC inh2: inactive

Results for CSc1cccc(Nc2ccc(S(=O)(=O)N3CCOCC3)cc2[N+](=O)[O-])c1 ?
BoNT F protease: inactive; Autofluor counter: inactive; Anthrax LF inh2: inactive; BoNT-A LC inh2: inactive

How did Cc1nn(Cc2ccccc2)c(Cl)c1/C=N/NC(=O)c1cccnc1 do in these assays?
BoNT F protease: inactive; Autofluor counter: inactive; Anthrax LF inh2: inactive; BoNT-A LC inh2: inactive

How did COc1ccc(N2CCN(C(=O)CC3NC4CCCCC4NC3=O)CC2)cc1 (stereo not drawn) do in these assays?
BoNT F protease: inactive; Autofluor counter: 22113; Anthrax LF inh2: inactive; BoNT-A LC inh2: inactive

How did COC(=O)[C@H]1C[C@H]2[C@@H]3CC[C@H]4C[C@@H](OC)CC[C@]4(C)[C@H]3CC[C@]2(C)[C@@]2(CCCO2)O1 do in these assays?
BoNT F protease: inactive; Autofluor counter: inactive; Anthrax LF inh2: inactive; BoNT-A LC inh2: inactive

Results for COC(=O)/C(=C(/F)Sc1cc(C)c(O)c(C)c1)C(F)(F)F ?
BoNT F protease: inactive; Autofluor counter: 22354; Anthrax LF inh2: inactive; BoNT-A LC inh2: inactive

What do the screens show for `CCC(=O)Nc1c(C)c(CC)nc2ccccc12`?
BoNT F protease: inactive; Autofluor counter: 16775; Anthrax LF inh2: inactive; BoNT-A LC inh2: inactive

How did COc1cc(OC)cc(C(=O)N[C@H](C(=O)OCC(=O)c2ccc3c(c2)NC(=O)CO3)C(C)C)c1 do in these assays?
BoNT F protease: inactive; Autofluor counter: inactive; Anthrax LF inh2: inactive; BoNT-A LC inh2: inactive

Results for COc1ccc(CN(CCCN2CCOCC2)C(=O)Nc2ccccc2)cc1OC ?
BoNT F protease: inactive; Autofluor counter: 22584; Anthrax LF inh2: inactive; BoNT-A LC inh2: inconclusive

Results for CC(=O)c1cccc(NC(=O)CN2C(=O)NC(C)(C)C2=O)c1 ?
BoNT F protease: inactive; Autofluor counter: inconclusive; Anthrax LF inh2: inactive; BoNT-A LC inh2: inactive

How did O=C(CCSCc1ccccc1Cl)N1CCN(c2cccc(Cl)c2)CC1 do in these assays?
BoNT F protease: inactive; Autofluor counter: 22753; Anthrax LF inh2: inactive; BoNT-A LC inh2: inactive

Compound activity: PubChem BioAssay, NMMLSC
